Laboratory results published in the supplement of paper PMC8007513.
Structures can show the parent of a compound that is named as a salt. ± gives the standard error. Hit rate of the full screen: of about 1,300 compounds, about 75 (6%) showed an effect of 50% or more. Many of the other results were omitted from the sample, so strong results are more common in it than they were.

Tested on: Trichoderma virens ATCC 9645
Test: growth yield (OD600) relative to untreated control; higher = less growth inhibition
Conditions: compound concentration: 100 uM
Procedure, shortened: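 Trichoderma virens ATCC 9645 spores at 15,000 spores ml^−1 in potato dextrose broth were exposed in 96-well plates to library compounds at 100 μM final, with or without a biocide at 200 ng ml^−1. After growth at 30 °C, OD600 was read at 40 h and 72 h. Values are growth relative to the control without either agent, averaged over duplicate screens.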

CN(C/C=C/c1ccccc1)Cc1cccc2ccccc12 [Naftifine hydrochloride]
growth yield (40 h): 15.6 ± 1.6% | growth yield (72 h): 55.5 ± 4.3%

CC[C@H]1OC(=O)[C@H](C)[C@@H](O[C@H]2C[C@@](C)(OC)[C@@H](O)[C@H](C)O2)[C@H](C)[C@@H](O[C@@H]2O[C@H](C)C[C@H](N(C)C)[C@H]2O)[C@](C)(O)C[C@@H](C)/C(=N\OCOCCOC)[C@H](C)[C@@H](O)[C@]1(C)O [Roxithromycin]
growth yield (40 h): 97.85 ± 0.64% | growth yield (72 h): 96.7 ± 1.5%

O=C1C(O)=C([C@H]2CC[C@H](c3ccc(Cl)cc3)CC2)C(=O)c2ccccc21 [Atovaquone]
growth yield (40 h): 95.1 ± 4.3% | growth yield (72 h): 97.4 ± 1.6%

C[C@@H]1C[C@H]2[C@@H]3C[C@H](F)C4=CC(=O)C=C[C@]4(C)[C@@]3(Cl)[C@@H](O)C[C@]2(C)[C@H]1C(=O)COC(=O)C(C)(C)C [Clocortolone pivalate]
growth yield (40 h): 107 ± 4% | growth yield (72 h): 100 ± 5.7%

CC[C@H]1OC(=O)C[C@@H](O)[C@H](C)[C@@H](O[C@@H]2O[C@H](C)[C@@H](O[C@H]3C[C@@](C)(O)[C@@H](O)[C@H](C)O3)[C@H](N(C)C)[C@H]2O)[C@@H](CC=O)C[C@@H](C)C(=O)/C=C/C(C)=C/[C@@H]1CO[C@@H]1O[C@H](C)[C@@H](O)[C@@H](OC)[C@H]1OC [Tylosin]
growth yield (40 h): 95.94 ± 0.32% | growth yield (72 h): 94.2 ± 1.9%

Oc1c(Cl)cc(Cl)c2cccnc12 [Chloroxine]
growth yield (40 h): 1.27 ± 0.32% | growth yield (72 h): 1.36 ± 0.32%

C[C@H]1c2cccc(O)c2C(=O)C2=C(O)[C@]3(O)C(=O)C(C(N)=O)=C(O)[C@@H](N(C)C)[C@@H]3[C@@H](O)[C@@H]21 [Doxycycline hydrochloride]
growth yield (40 h): 93.2 ± 1.8% | growth yield (72 h): 92.7 ± 2.7%

CN(C)CCN1C(=O)c2ccccc2N(C)c2ccccc21 [Dibenzepine hydrochloride]
growth yield (40 h): 101 ± 1.8% | growth yield (72 h): 105 ± 3%

Cc1ncc(CO)c(CO)c1O [Pyridoxine hydrochloride]
growth yield (40 h): 101.5 ± 0.16% | growth yield (72 h): 103.3 ± 0.52%

CN1CCN(C2=Nc3cc(Cl)ccc3Nc3ccccc32)CC1 [Clozapine]
growth yield (40 h): 102 ± 2.4% | growth yield (72 h): 104.77 ± 0.1%

N[C@@H](C(=O)N[C@@H]1C(=O)N2C(C(=O)O)=C(Cl)CS[C@H]12)c1ccccc1 [Cefaclor hydrate]
growth yield (40 h): 96.1 ± 4.6% | growth yield (72 h): 96.9 ± 4.2%

NCCNCCNCCNCCN [Tetraethylenepentamine pentahydrochloride]
growth yield (40 h): 103 ± 2.5% | growth yield (72 h): 99.8 ± 2.9%

N=C(N)N1CCc2ccccc2C1 [Debrisoquin sulfate]
growth yield (40 h): 97.5 ± 1.3% | growth yield (72 h): 101.8 ± 0.52%

CCOC(=O)C1=C(C)NC(C)=C(C(=O)OC)C1c1cccc(Cl)c1Cl (centres undefined) [Felodipine]
growth yield (40 h): 92.8% | growth yield (72 h): 94.2%

CCCCCCNC(=O)n1cc(F)c(=O)[nH]c1=O [Carmofur]
growth yield (40 h): 16.4 ± 0.48% | growth yield (72 h): 33.1 ± 5.5%

CC(C)NC[C@@H](O)COc1ccc(CC(N)=O)cc1 [(R)-(+)-Atenolol]
growth yield (40 h): 102 ± 4% | growth yield (72 h): 97.8 ± 1.8%

COC(=O)[C@H](c1ccccc1Cl)N1CCc2sccc2C1 [Clopidogrel]
growth yield (40 h): 76.9 ± 1.6% | growth yield (72 h): 82 ± 1.1%
